For experiment [1], the target named is Fibroblast growth factor receptor 4 (Homo sapiens) (UniProt P22455). The settings on record: at 1 µM.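 Note: reported figure is the averaged percent inhibition of FGFR4, from the GSK PKIS kinase screening panel.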
For experiment [2], the target named is Tyrosine-protein kinase Fgr (Homo sapiens) (UniProt P09769). Conditions: at 0.1 µM.
The target is the same in experiment [3]. Conditions: at 1 µM.
The target of experiment [4] is Vascular endothelial growth factor receptor 1 (Homo sapiens) (UniProt P17948). Conditions: at 0.1 µM.
Vascular endothelial growth factor receptor 1 (Homo sapiens), sequence (P17948 whole entry): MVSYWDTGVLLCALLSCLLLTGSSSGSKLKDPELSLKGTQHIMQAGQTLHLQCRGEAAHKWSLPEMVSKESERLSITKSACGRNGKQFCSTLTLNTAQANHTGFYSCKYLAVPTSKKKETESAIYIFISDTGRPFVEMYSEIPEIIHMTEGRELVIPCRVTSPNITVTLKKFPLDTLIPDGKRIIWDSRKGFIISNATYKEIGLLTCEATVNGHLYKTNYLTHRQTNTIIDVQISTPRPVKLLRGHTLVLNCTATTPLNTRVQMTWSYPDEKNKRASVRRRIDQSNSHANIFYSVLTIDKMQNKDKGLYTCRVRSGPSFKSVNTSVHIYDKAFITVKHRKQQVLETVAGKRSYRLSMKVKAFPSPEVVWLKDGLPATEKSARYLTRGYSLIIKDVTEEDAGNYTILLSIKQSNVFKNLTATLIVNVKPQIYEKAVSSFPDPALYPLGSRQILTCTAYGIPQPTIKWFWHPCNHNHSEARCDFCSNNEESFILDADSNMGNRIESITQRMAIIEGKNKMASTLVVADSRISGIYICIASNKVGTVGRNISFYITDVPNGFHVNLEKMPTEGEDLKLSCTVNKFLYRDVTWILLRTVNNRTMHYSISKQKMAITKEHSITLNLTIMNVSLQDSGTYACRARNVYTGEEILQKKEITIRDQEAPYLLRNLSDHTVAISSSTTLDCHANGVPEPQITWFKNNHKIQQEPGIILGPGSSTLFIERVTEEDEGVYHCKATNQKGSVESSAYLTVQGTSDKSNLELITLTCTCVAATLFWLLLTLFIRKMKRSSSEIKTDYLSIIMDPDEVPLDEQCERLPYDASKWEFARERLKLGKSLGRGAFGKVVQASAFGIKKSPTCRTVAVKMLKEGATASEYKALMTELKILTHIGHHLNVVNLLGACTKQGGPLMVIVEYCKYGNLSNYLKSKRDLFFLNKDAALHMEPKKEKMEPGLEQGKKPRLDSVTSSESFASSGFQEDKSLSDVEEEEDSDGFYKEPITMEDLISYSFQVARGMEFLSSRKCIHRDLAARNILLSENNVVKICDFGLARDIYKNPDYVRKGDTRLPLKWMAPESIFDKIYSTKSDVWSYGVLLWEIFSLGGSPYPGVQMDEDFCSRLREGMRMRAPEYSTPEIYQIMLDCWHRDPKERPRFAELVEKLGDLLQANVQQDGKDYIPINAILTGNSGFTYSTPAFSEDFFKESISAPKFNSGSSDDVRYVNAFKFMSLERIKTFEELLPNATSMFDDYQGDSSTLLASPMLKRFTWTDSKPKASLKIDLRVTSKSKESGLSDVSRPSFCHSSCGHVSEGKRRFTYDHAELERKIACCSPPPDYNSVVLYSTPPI
For experiment [5] the target is unchanged. Conditions: at 1 µM.
Experiment [6] deals with Receptor-type tyrosine-protein kinase FLT3 (Homo sapiens) (UniProt P36888). The settings on record: at 0.1 µM.
Experiment [7] has the same target. The settings on record: at 1 µM.
In experiment [8] the test system is T1, Receptor-type tyrosine-protein kinase FLT3 (Homo sapiens), P36888 [D835Y].
T1 sequence (whole entry): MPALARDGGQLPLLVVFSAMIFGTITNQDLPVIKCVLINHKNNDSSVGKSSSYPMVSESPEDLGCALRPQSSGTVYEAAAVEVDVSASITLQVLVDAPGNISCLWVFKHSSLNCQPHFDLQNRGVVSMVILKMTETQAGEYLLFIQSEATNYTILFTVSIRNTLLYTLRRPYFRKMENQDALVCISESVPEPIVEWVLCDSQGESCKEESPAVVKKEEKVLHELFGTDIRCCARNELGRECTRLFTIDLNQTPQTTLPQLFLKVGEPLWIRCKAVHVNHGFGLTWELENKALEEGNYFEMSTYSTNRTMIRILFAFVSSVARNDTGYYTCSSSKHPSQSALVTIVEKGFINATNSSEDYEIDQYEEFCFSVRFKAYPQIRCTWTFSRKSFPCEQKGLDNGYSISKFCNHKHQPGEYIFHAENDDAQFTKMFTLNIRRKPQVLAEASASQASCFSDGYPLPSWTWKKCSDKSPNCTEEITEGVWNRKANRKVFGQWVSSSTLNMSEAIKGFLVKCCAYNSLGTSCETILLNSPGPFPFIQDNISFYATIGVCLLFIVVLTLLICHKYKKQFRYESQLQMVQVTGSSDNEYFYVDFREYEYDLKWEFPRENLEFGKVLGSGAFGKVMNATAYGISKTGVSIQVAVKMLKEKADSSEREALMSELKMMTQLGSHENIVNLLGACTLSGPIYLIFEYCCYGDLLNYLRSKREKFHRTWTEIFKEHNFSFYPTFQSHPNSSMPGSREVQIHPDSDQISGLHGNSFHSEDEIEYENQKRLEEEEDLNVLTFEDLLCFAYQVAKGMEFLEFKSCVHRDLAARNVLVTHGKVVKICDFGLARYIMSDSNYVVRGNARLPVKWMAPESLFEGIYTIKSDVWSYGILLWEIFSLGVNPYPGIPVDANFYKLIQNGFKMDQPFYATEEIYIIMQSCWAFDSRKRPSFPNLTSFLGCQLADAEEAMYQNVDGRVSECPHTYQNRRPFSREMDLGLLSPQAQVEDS
Conditions: at 0.1 µM.

In experiment [9] the target is Non-receptor tyrosine-protein kinase TYK2 (Homo sapiens) (UniProt P29597). The settings on record: at 1 µM.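 Note: values are mean percent inhibition of TYK2 kinase.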
Non-receptor tyrosine-protein kinase TYK2 (Homo sapiens), sequence (P29597 whole entry): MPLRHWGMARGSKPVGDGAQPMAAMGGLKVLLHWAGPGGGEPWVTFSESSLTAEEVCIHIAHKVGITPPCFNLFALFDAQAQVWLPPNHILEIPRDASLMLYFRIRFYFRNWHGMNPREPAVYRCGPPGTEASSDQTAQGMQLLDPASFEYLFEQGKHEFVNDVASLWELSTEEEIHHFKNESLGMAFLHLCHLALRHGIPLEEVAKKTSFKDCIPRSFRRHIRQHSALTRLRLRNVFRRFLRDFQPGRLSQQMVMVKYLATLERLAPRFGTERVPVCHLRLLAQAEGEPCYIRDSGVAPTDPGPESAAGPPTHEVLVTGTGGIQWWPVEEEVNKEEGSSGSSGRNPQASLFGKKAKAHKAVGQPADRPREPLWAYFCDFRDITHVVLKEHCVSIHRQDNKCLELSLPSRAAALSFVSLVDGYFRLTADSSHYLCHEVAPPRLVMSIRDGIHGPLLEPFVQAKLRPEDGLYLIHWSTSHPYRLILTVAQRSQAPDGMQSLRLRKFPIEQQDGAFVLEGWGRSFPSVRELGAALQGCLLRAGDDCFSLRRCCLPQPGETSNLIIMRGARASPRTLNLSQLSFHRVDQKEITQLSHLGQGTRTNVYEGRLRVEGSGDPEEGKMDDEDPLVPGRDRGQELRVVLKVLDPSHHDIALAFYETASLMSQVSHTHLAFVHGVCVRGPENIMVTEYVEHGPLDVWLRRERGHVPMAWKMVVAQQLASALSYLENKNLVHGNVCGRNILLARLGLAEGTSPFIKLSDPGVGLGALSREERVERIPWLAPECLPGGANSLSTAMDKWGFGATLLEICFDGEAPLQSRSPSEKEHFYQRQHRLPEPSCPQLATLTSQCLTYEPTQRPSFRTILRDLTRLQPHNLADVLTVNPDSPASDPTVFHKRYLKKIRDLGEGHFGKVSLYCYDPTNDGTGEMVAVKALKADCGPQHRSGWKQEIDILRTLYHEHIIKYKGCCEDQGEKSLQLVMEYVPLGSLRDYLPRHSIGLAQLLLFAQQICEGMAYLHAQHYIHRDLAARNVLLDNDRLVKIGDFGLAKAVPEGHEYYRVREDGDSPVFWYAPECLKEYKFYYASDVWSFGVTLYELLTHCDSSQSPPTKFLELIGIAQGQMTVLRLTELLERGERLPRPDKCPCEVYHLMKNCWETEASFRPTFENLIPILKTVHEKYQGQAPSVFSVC
In experiment [10] the target is T2, Tyrosine-protein kinase receptor TYRO3 (Homo sapiens) (UniProt Q06418).
T2 sequence (whole entry): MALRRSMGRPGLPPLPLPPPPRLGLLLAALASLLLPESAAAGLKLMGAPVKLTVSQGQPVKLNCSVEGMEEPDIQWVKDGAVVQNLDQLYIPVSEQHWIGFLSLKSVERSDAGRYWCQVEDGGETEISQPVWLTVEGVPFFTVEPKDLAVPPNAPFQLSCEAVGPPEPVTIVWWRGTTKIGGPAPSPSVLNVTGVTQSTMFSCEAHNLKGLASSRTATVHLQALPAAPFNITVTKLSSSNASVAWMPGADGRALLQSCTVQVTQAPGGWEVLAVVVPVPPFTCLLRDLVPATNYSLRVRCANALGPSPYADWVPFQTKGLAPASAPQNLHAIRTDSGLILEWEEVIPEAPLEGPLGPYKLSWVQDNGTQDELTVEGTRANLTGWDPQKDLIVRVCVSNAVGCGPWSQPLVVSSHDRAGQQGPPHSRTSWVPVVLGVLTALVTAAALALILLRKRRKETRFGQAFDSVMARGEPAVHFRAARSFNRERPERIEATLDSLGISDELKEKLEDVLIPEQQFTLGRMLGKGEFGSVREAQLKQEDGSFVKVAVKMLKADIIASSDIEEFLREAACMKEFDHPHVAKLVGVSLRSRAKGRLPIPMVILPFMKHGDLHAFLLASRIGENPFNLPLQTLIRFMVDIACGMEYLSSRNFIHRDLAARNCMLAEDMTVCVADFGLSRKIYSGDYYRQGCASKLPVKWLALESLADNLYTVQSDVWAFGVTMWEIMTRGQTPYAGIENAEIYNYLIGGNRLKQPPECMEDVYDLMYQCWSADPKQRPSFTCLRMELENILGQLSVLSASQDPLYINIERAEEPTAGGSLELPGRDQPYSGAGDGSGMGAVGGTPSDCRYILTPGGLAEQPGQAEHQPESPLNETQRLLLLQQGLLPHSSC
Conditions: at 0.1 µM.

Experiment [11] concerns the target T2, Tyrosine-protein kinase receptor TYRO3 (Homo sapiens). The settings on record: at 1 µM.
In experiment [12] the target is Tyrosine-protein kinase Yes (Homo sapiens) (UniProt P07947). The settings on record: at 0.1 µM.
Tyrosine-protein kinase Yes (Homo sapiens), sequence (P07947 2-543 limits assumed): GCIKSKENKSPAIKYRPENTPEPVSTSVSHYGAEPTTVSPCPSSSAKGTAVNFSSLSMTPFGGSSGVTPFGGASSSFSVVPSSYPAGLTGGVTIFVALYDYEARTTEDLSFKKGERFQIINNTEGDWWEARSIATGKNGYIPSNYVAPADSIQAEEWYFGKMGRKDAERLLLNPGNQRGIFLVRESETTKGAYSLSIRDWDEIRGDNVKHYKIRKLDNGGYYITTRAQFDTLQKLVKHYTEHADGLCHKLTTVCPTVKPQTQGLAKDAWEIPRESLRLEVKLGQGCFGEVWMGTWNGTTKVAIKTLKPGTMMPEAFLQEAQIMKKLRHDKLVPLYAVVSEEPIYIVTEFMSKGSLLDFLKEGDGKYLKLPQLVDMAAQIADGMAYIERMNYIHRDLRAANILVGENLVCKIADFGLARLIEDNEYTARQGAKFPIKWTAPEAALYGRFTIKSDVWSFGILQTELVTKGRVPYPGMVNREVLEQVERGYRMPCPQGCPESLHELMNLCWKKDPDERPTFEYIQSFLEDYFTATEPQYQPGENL
Experiment [13] has the same target. Conditions: at 1 µM.
Experiment [14] concerns the target T3, Tyrosine-protein kinase ZAP-70 (Homo sapiens) (UniProt P43403).
T3 sequence (whole entry): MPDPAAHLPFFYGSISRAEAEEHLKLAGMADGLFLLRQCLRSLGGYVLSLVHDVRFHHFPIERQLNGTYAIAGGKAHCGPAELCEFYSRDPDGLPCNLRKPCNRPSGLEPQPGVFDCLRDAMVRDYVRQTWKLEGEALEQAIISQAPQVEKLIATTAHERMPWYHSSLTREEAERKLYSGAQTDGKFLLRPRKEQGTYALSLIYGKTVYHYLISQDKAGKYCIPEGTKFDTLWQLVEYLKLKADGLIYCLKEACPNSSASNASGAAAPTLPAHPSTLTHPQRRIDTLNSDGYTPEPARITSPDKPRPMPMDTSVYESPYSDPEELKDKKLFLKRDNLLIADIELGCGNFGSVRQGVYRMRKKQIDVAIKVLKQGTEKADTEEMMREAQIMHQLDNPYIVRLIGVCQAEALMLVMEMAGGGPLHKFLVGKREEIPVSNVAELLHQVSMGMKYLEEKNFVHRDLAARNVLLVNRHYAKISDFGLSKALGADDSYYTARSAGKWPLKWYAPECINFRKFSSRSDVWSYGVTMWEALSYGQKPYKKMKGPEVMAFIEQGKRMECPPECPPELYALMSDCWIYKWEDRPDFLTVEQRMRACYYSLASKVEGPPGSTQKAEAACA
Conditions: at 0.1 µM.

Experiment [15] deals with T3, Tyrosine-protein kinase ZAP-70 (Homo sapiens). The settings on record: at 1 µM.
Experiment [16] concerns the target Serine/threonine-protein kinase B-raf (Homo sapiens) (UniProt P15056). Conditions: at 0.1 µM.
For experiment [17] the target is unchanged. Conditions: at 1 µM.
Experiment [18] has as its system Serine/threonine-protein kinase B-raf (Homo sapiens), P15056 [V600E]. The settings on record: at 0.1 µM.
The test system is the same in experiment [19]. Conditions: at 1 µM.
For experiment [20], the target named is RAF proto-oncogene serine/threonine-protein kinase (Homo sapiens) (UniProt P04049). The settings on record: at 0.1 µM.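 Note: values are mean CRAF kinase inhibition from profiling of the GSK Published Kinase Inhibitor Set.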
RAF proto-oncogene serine/threonine-protein kinase (Homo sapiens), sequence (P04049 whole entry): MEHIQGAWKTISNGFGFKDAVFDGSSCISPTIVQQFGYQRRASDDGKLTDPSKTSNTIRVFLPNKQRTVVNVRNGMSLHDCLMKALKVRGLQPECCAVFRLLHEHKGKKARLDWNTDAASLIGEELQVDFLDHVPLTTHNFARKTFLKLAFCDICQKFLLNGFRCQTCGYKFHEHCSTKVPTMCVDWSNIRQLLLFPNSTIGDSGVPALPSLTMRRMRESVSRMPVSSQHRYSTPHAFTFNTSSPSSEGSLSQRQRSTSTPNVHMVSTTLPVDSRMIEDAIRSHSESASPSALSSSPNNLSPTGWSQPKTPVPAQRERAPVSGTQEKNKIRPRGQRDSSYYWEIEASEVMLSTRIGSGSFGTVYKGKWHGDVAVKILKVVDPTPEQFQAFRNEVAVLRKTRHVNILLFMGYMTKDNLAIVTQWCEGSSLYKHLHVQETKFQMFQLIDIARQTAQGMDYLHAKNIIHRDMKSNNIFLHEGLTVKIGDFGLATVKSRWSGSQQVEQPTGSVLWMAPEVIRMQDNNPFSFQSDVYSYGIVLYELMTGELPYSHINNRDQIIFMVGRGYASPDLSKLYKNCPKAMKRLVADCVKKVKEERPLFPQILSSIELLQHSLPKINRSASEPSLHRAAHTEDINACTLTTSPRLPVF

Structures are written as SMILES.

The term inhibition denotes the drop in the measured response relative to a control, in per cent.

Serine/threonine-protein kinase B-raf (Homo sapiens), sequence (P15056 whole entry): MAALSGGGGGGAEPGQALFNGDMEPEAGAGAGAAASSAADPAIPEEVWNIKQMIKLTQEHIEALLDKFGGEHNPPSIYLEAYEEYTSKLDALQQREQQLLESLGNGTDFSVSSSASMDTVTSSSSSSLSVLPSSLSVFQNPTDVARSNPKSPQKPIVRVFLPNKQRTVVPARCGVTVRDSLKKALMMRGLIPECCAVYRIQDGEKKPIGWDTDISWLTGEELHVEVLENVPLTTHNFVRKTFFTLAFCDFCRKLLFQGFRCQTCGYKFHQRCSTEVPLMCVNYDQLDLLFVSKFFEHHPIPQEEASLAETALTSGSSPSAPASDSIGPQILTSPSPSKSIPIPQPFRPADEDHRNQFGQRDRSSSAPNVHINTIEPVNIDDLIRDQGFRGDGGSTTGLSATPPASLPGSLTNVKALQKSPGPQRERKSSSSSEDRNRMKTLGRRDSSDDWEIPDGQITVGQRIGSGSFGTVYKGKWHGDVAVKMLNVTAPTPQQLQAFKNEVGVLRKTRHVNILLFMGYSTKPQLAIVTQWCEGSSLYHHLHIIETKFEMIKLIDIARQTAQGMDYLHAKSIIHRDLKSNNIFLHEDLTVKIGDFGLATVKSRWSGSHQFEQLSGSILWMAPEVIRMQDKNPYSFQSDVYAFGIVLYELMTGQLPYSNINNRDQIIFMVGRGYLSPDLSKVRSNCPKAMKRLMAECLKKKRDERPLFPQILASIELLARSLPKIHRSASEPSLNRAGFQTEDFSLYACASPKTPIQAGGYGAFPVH
Tyrosine-protein kinase Fgr (Homo sapiens), sequence (P09769 2-529 limits assumed): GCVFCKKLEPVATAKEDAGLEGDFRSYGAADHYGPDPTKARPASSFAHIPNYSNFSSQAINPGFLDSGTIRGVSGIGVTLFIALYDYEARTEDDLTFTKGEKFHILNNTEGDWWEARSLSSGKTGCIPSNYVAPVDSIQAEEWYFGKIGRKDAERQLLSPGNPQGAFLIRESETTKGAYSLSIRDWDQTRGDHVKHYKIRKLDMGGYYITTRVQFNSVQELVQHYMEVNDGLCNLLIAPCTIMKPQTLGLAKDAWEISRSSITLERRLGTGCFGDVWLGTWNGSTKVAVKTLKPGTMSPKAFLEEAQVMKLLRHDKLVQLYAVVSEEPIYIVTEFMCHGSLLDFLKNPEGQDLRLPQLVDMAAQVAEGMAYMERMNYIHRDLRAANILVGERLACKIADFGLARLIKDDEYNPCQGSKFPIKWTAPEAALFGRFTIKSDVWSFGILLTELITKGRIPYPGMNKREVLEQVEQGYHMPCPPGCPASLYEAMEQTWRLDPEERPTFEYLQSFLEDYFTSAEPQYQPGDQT
Serine/threonine-protein kinase B-raf (Homo sapiens), P15056 [V600E], sequence (P15056 whole entry V600E): as the sequence (P15056 whole entry) above, with V600E counted along it

For `Fc1ccc(-c2nn3ccccc3c2-c2ccncc2)cc1`, the inhibition is 2.03% in [1]; -0.1% in [2]; 6.02% in [3]; 1.98% in experiment [4]; 2.63% in [5]; -0.06% in experiment [6]. In addition, the inhibition in [7] is 2.86%; in [8], -0.98%; in experiment [9], -0.08%; in [10], 0.22%; in experiment [11], 1.25%; in experiment [12], 0.18%. The inhibition came out at 5.66% in experiment [13]; 0.73% in experiment [14]; 2.32% in [15]; 2.84% in [16]; 7.13% in experiment [17]; 2.64% in experiment [18]. The inhibition in [19] is 4.72%; in experiment [20] it was -1.45%.
Turning to `NS(=O)(=O)c1ccc(N/N=C2\C(=O)Nc3ccc4ncccc4c32)cc1`, the inhibition in experiment [1] was 6.88%; in experiment [2], 8.01%; in experiment [3] it was 42.4%; in experiment [4], 11%; in experiment [5], 59.6%; in [6], 23.9%. The inhibition in experiment [7] worked out at 73.2%; in experiment [8], 35.1%; in [9], 33.5%; in experiment [10], 7.02%; in [11] it was 41.9%; in experiment [12], 9.32%. The inhibition in experiment [13] worked out at 48.2%; in [14], 3.49%; in experiment [15], 18.7%; in experiment [16] it was 15%; in experiment [17], 60.2%; in [18], 14.6%. Also, the inhibition is 60.8% in [19] and -0.71% in experiment [20].
`c1ccc(COc2ccc(Nc3ncnc4ccc(-c5ccco5)cc34)cc2)cc1`: the inhibition in experiment [1] was 0.84%; in experiment [2], 3.1%; in experiment [3], 7.56%; in [4], -2.31%; in experiment [5], -0.13%; in [6], 0.33%. In addition, the inhibition was 3.12% in experiment [7]; -0.59% in experiment [8]; -2.46% in [9]; 0.34% in experiment [10]; 1.86% in experiment [11]; 3.28% in experiment [12]. Besides, the inhibition in experiment [13] was 13.1%; in experiment [14] it was -2.15%; in [15], 0.17%; in experiment [16], 1.52%; in experiment [17], 1.99%; in experiment [18] it was 2.01%. Further, the inhibition is 3.23% in experiment [19] and 11.2% in experiment [20].
Take `Clc1ccc(-c2nn3ncccc3c2-c2ccnc(Nc3ccccc3)n2)cc1`: the inhibition in [1] was found to be 1.94%; in experiment [2], 25.1%; in experiment [3] it was 70.2%; in experiment [4], 4.39%; in experiment [5] it was 14.6%; in experiment [6], 0.8%. Further, the inhibition was 4.19% in experiment [7]; -2.63% in experiment [8]; -0.64% in [9]; 1.14% in experiment [10]; 5.63% in experiment [11]; 44.9% in experiment [12]. Moreover, the inhibition in [13] was determined as 89.5%; in experiment [14], 0.2%; in [15], 0.42%; in [16], 2.69%; in [17] it was 4.94%; in [18], 2.08%. The inhibition is 5.6% in experiment [19] and -2.35% in experiment [20].
`Fc1ccc(-c2nn3ncccc3c2-c2ccnc(Nc3ccc4c(c3)OCCO4)n2)cc1`: the inhibition in experiment [1] came to 3.32%; in experiment [2], 68.2%; in experiment [3] it was 84%; in experiment [4] it was 7.67%; in [5], 30.8%; in experiment [6], 2.79%. Further, the inhibition was 6.52% in [7]; -1.97% in experiment [8]; -3.36% in experiment [9]; 5.85% in experiment [10]; 24.8% in experiment [11]; 86.3% in [12]. Also, the inhibition in experiment [13] is 96.6%; in experiment [14], 3.1%; in experiment [15] it was 3.06%; in experiment [16], 11.6%; in experiment [17], 25.9%; in [18] it was 11.6%. The inhibition in experiment [19] amounted to 21.5%; in experiment [20], 0.23%.
As for `Fc1ccc(-c2cc(-c3c[nH]nc3-c3ccccn3)ccn2)cc1`, the inhibition in experiment [1] is -0.52%; in experiment [2], 5.85%; in experiment [3], 3.11%; in [4], 1.1%; in experiment [5] it was 1.96%; in [6], 2.44%. Also, the inhibition was 2.5% in experiment [7]; -6.21% in experiment [8]; -4.52% in experiment [9]; 3.67% in experiment [10]; 5.06% in experiment [11]; 5.64% in experiment [12]. In addition, the inhibition in [13] came out at 9.04%; in experiment [14] it was 2.71%; in experiment [15] it was 2.35%; in [16], 6.7%; in experiment [17] it was 8.05%; in experiment [18], 9.04%. For the same molecule, the results for the inhibition in experiment [19] and in [20] were 6.61% and 0.68%, respectively.
On to `COc1cc(/C=N/Nc2ncnc3[nH]ncc23)ccc1O`, for which the inhibition in experiment [1] was 2.77%; in [2], 12.4%; in [3] it was 52.6%; in [4], 2.92%; in experiment [5] it was 10.6%; in [6] it was 3.29%. Besides, the inhibition was determined as 17.4% in experiment [7]; 3.54% in [8]; 4.1% in experiment [9]; 4.61% in experiment [10]; 26.6% in experiment [11]; 16.4% in [12]. For the same molecule, the inhibition in experiment [13] is 58%; in [14], 0.75%; in [15], 7.51%; in [16] it was 5.39%; in experiment [17], 8.88%; in [18] it was 4.62%. The inhibition in experiment [19] came out at 8.2%; in experiment [20] it was 4.83%.
